Source: the supplement of paper PMC10849652
Targets with a hit are over-represented here; the source holds about 7,900 in all. About 0.6% of all pairs of compound and target were hits. Unmarked numbers belong to inactive results.

What was measured:
Experiment in all cases: log2 fold change, soluble protein after heating vs DMSO (PISA); higher = thermal stabilisation; K562 cells, 10 uM, 30 min; active = over 0.2 and 3.5 SD of the protein, either way, in both replicates (recomputed)
IRAK-1-4 Inhibitor I = compound: C1COCCN1CCN2C3=CC=CC=C3N=C2NC(=O)C4=CC(=CC=C4)[N+](=O)[O-] [IRAK-1-4 Inhibitor I]
Outline: (§1)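 K562 cells at 2×10^6 cells/mL were exposed to 10 μM compound for 30 min, then aliquots were heated for 3 min across 48°C-58°C, pooled, and extracted in PBS containing 0.5% NP-40 at 4°C. The supernatant after 21,000xg for 90 min was taken as soluble protein and measured by TMTpro 16plex LC-MS/MS with channel sums equalised. Thermal stability is reported relative to control samples, with values from duplicates. Fold changes are given on a log2 scale.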

ibrutinib = compound: C=CC(=O)N1CCC[C@@H](n2nc(-c3ccc(Oc4ccccc4)cc3)c3c(N)ncnc32)C1 [ibrutinib]
Outline: as §1

[1] = compound: CC(=O)c1cnc2ccc(-c3cc(Cl)c(O)c(Cl)c3)nc2c1N[C@H]1CC[C@H](CN(C)C)CC1
Outline: as §1

ralimetinib = compound: CC(C)(C)Cn1c(N)nc2ccc(-c3[nH]c(C(C)(C)C)nc3-c3ccc(F)cc3)nc21 [ralimetinib]
Outline: as §1

[2] = compound: CC(C)(O)CC(=O)NCCn1ccc2ncnc(Nc3ccc(Oc4cccc(C(F)(F)F)c4)c(Cl)c3)c21
Outline: as §1

[3] = compound: CC(C)C1=C2N=C(C=C(N2N=C1)NCC3=CC=CC=C3)NCCCCCCN
Outline: as §1

[4] = compound: CC(C)C[C@@H](C=O)NC(=O)[C@H](CC(C)C)NC(=O)[C@H](CC(C)C)NC(=O)OCc1ccccc1
Outline: as §1

pinometostat = compound: CC(C)N(C[C@H]1O[C@@H](n2cnc3c(N)ncnc32)[C@H](O)[C@@H]1O)[C@H]1C[C@@H](CCc2nc3cc(C(C)(C)C)ccc3[nH]2)C1 [pinometostat]
Outline: as §1

[5] = compound: CC1=C(C(CC(=O)N1)C2=CC=C(C=C2)C(F)(F)F)C(=O)NC3=C(C=C4C(=C3)C=NN4)F
Outline: as §1

[6] = compound: CC1=C(C2=C(C=C1)C(=O)C3=CC=CC=C3N2CCCN)C
Outline: as §1

Sequence of UniProt Q86TP1 (Q86TP1 whole entry, looked up): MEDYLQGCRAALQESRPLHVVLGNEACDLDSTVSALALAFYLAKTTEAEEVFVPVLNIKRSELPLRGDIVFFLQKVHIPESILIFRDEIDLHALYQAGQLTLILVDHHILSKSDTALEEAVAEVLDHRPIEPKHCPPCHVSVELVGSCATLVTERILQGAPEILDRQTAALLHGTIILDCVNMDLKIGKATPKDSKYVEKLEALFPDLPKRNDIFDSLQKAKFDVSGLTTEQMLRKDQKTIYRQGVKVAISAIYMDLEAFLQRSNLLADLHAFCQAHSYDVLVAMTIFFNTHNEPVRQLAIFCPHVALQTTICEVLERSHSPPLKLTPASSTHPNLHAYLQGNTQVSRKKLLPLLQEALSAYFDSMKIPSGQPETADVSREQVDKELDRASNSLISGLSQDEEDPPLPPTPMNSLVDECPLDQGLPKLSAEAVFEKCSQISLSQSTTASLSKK
Sequence of UniProt Q9UBV8 (Q9UBV8 whole entry, looked up): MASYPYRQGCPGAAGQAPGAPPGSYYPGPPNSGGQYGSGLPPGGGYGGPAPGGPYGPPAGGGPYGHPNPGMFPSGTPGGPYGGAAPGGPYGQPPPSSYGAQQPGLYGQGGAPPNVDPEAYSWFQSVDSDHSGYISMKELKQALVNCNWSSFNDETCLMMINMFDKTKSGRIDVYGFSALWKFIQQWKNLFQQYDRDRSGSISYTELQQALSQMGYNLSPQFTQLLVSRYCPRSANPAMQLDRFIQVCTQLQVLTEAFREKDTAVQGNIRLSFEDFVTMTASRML
Sequence of UniProt Q10713 (Q10713 whole entry, looked up): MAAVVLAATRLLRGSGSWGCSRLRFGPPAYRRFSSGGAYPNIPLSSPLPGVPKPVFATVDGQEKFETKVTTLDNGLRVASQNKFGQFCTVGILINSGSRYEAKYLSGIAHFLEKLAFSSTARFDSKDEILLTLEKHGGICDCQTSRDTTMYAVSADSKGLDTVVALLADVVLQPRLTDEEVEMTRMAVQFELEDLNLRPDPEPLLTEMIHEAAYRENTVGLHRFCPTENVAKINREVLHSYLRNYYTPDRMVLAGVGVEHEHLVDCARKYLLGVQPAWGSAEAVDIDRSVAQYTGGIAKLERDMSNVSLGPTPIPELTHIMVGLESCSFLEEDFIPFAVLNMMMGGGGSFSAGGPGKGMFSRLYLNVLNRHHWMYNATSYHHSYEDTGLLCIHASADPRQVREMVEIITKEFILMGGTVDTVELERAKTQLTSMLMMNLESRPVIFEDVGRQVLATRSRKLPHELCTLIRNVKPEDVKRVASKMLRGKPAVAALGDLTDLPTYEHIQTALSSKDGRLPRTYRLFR
Sequence of UniProt Q14181 (Q14181 whole entry, looked up): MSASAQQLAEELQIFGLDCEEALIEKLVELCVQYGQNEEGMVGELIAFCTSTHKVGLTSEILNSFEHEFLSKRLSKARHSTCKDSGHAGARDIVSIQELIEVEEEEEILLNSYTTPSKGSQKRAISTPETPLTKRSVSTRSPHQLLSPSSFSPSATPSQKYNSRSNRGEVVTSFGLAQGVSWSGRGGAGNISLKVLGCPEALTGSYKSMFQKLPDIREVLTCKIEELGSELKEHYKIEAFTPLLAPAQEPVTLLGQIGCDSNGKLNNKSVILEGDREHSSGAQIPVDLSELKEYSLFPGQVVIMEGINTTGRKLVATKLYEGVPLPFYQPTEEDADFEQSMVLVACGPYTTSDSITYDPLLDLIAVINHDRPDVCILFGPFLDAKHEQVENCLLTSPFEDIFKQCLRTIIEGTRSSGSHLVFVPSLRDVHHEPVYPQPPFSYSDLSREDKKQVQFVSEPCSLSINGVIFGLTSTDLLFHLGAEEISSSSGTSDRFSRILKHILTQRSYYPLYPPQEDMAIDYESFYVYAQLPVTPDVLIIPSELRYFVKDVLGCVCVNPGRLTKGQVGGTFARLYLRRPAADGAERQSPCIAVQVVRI
Sequence of UniProt P09884 (P09884 whole entry, looked up): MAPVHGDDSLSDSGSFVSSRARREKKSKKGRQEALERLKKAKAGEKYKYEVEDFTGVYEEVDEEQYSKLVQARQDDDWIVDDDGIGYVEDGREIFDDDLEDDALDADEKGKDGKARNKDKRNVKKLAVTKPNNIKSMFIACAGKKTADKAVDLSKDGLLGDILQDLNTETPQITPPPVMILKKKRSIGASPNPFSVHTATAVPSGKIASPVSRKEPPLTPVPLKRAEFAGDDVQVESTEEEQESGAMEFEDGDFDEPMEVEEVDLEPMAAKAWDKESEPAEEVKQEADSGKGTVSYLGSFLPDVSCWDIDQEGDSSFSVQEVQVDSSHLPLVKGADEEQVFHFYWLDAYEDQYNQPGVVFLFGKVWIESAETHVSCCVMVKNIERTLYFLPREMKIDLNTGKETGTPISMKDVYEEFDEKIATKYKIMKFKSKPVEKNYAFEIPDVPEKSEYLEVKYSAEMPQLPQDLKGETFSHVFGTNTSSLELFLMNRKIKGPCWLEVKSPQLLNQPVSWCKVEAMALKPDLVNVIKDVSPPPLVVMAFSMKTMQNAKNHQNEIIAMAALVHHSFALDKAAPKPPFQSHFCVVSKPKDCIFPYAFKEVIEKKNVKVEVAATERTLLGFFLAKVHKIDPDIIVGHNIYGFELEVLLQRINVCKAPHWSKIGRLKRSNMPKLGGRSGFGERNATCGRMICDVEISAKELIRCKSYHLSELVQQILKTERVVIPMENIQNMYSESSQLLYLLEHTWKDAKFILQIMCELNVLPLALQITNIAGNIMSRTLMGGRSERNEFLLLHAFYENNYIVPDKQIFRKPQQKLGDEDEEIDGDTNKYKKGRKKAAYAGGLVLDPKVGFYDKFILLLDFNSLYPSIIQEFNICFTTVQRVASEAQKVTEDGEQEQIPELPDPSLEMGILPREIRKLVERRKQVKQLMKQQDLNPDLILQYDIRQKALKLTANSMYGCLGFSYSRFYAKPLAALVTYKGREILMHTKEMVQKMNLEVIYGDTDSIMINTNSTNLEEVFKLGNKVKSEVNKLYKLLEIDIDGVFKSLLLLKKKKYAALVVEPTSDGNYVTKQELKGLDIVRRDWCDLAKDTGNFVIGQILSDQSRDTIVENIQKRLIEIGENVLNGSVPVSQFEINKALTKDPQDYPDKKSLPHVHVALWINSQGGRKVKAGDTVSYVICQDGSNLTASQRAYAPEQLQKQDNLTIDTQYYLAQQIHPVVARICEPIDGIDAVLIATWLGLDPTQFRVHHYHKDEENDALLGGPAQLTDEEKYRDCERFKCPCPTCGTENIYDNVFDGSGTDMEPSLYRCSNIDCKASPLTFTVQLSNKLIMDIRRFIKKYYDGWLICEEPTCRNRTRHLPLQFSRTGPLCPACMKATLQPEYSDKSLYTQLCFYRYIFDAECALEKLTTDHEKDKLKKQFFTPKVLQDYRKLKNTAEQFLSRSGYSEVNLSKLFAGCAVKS
Sequence of UniProt Q16401 (Q16401 whole entry, looked up): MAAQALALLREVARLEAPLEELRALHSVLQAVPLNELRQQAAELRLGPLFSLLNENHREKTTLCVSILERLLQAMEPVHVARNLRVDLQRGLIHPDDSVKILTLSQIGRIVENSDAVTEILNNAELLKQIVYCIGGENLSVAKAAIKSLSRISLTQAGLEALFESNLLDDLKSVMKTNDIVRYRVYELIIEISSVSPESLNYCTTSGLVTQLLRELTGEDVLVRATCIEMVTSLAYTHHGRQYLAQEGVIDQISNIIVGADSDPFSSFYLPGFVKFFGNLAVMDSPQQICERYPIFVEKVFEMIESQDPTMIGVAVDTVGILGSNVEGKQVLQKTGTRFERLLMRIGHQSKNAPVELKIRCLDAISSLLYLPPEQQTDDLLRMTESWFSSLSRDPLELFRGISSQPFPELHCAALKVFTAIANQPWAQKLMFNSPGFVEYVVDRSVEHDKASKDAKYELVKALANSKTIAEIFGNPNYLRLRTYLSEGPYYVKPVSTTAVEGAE
Sequence of UniProt P62333 (P62333 whole entry, looked up): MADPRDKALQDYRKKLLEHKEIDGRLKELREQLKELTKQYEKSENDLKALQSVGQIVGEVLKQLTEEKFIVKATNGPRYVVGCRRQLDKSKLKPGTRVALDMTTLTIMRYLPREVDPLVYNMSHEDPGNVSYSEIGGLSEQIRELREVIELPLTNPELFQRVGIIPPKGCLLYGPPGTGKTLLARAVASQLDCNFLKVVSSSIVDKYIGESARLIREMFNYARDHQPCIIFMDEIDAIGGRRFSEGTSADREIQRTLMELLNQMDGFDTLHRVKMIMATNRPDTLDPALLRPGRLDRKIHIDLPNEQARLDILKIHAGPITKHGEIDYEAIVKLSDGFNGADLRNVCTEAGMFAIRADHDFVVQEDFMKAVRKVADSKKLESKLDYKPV

| Target | log2 fold change (IRAK-1-4 Inhibitor I) | log2 fold change (ibrutinib) | log2 fold change [1] | log2 fold change (ralimetinib) | log2 fold change [2] | log2 fold change [3] | log2 fold change [4] | log2 fold change (pinometostat) | log2 fold change [5] | log2 fold change [6] |
| --- | --- | --- | --- | --- | --- | --- | --- | --- | --- | --- |
| PSMD5 (UniProt Q16401) | 0.04 | -0.004 | 0.047 | -0.013 | -0.033 | -0.106 | -0.061 | -0.003 | 0 | -0.042 |
| POLR2D (UniProt O15514) | 0.042 | 0.082 | 0.346 (active) | -0.012 | -0.006 | 0.374 (active) | -0.009 | -0.026 | -0.02 | 0.26 |
| PRUNE1 (UniProt Q86TP1) | 0.049 | -0.058 | 0.012 | 0.017 | -0.037 | -0.129 | 0.04 | 0.08 | -0.019 | -0.021 |
| PDLIM7 (UniProt Q9NR12) | 0.017 | 0.005 | -0.054 | 0.08 | -0.035 | 0.024 | -0.045 | -0.019 | 0.004 | 0.065 |
| PSMD9 (UniProt O00233) | 0.033 | -0.005 | -0.003 | -0.029 | 0.003 | 0.069 | -0.015 | -0.039 | 0.017 | -0.004 |
| POLR2B (UniProt P30876) | -0.095 | -0.002 | 0.262 (active) | 0.066 | -0.047 | 0.08 | 0.03 | 0.037 | -0.031 | 0.03 |
| PELP1 (UniProt Q8IZL8) | 0.017 | -0.017 | -0.106 | 0.04 | -0.031 | 0.017 | -0.019 | 0.008 | 0.029 | -2.07 (active) |
| PDIK1L (UniProt Q8N165) | -0.006 | -0.205 | -0.693 (active) | -0.173 | 0.032 | -0.139 | 0.091 | -0.012 | 0.052 | -0.197 |
| PSMB4 (UniProt P28070) | -0.021 | 0.006 | 0.044 | -0.008 | 0.045 | 0.065 | -0.043 | 0.03 | 0.013 | 0.018 |
| PHKA2 (UniProt P46019) | 0.053 | -0.095 | 0.049 | 0.011 | -0.1 | -0.143 | 0.065 | 0.138 | 0.176 | 0.028 |
| POLR2K (UniProt P53803) | -0.041 | 0.003 | 0.059 | -0.093 | 0.028 | 0.429 (active) | 0.093 | -0.092 | -0.02 | 0.027 |
| POLA1 (UniProt P09884) | -0.034 | -0.06 | -0.02 | -0.018 | -0.066 | -0.151 | 0.005 | -0.027 | -0.044 | -0.066 |
| PKN1 isoform 2 (UniProt Q16512) | -0.014 | -0.018 | -1.2 (active) | 0.006 | -0.09 | -0.038 | 0.002 | 0.057 | -0.002 | 0.047 |
| PYGL (UniProt P06737) | 0.004 | 0.033 | -0.143 | -0.038 | 0.055 | 0.068 | -0.031 | -0.007 | 0.019 | 0.021 |
| PRMT7 (UniProt Q9NVM4) | 0.044 | -0.061 | -0.004 | -0.005 | 0.048 | -0.329 (active) | -0.033 | 0.074 | -0.022 | -0.065 |
| PRKCG (UniProt P05129) | 0.025 | -0.024 | -0.351 | 0.049 | -0.099 | -0.097 | 0.055 | 0.054 | 0.037 | 0.028 |
| PECAM1 (UniProt P16284) | 0.021 | 0.004 | -0.031 | -0.002 | -0.082 | 0.141 | -0.057 | 0.012 | 0.039 | 0.261 (active) |
| PAK4 (UniProt O96013) | 0.038 | -0.032 | 0.173 | -0.084 | 0 | 0.015 | 0.07 | 0.016 | -0.052 | 0.049 |
| PSMC6 (UniProt P62333) | -0.026 | 0 | 0.044 | 0.019 | 0.093 | 0.077 | -0.206 | 0.01 | 0.075 | -0.01 |
| PTP4A1 (UniProt Q93096) | -0.011 | -0.05 | 0.092 | -0.096 | 0.013 | -0.049 | -0.062 | -0.02 | 0.008 | -0.179 |
| PSMC4 (UniProt P43686) | -0.056 | -0.012 | 0.022 | 0.014 | 0.029 | 0.034 | -0.249 (active) | 0.025 | 0.02 | 0.016 |
| PLCB3 (UniProt Q01970) | -0.013 | -0.026 | -0.017 | 0.014 | -0.064 | -0.138 | -0.003 | 0.01 | -0.022 | 0.004 |
| PMPCA (UniProt Q10713) | 0.016 | -0.008 | -0.029 | 0.057 | -0.155 | 0.097 | -0.003 | -0.015 | -0.034 | 0.055 |
| PLCL1 (UniProt Q15111) | -0.007 | 0.31 | 0.08 | 0.125 | -0.329 | -0.102 | 0.089 | 0.365 | -0.086 | -0.193 |
| PTGES3 (UniProt Q15185) | 0.04 | 0 | -0.01 | 0.017 | -0.103 | -0.247 | -0.079 | -0.081 | 0.008 | -0.202 |
| PEF1 (UniProt Q9UBV8) | 0.003 | -0.002 | -0.03 | -0.057 | -0.092 | -0.094 | -0.085 | -0.041 | -0.014 | 0.085 |
| PMM2 (UniProt O15305) | 0.025 | -0.025 | 0.012 | -0.1 | 0.009 | 0.089 | -0.032 | -0.029 | 0.012 | -0.015 |
| PIK3CB (UniProt P42338) | -0.051 | -0.049 | 0.082 | 0.013 | -0.082 | -0.082 | 0.02 | -0.069 | -0.026 | 0.041 |
| POLA2 (UniProt Q14181) | 0.015 | -0.038 | -0.073 | -0.028 | -0.083 | -0.258 (active) | 0.011 | 0.041 | 0 | -0.021 |
| PARN (UniProt O95453) | 0.002 | -0.047 | -0.092 | -0.013 | -0.02 | -0.025 | 0.018 | -0.018 | 0.01 | 0.033 |
